Records with an inconclusive call do not appear. A call without a number means that no potency is given here. Active and inactive are the calls of the source. The call rests on the fitted dose curve; in most records, active means well fitted curve in the direction sought with a large enough effect; inconclusive means small, poorly fitted or top-dose-only effect, or another doubt; inactive means no such curve, though single readings can be large; an effect the other way counts as inactive or inconclusive.
Assays:
[1] = NS1 protein of Zika virus - qHTS assay to identify small molecule inhibitors in human HEK 293 cells (AID 1347053); conditions: HEK293 ZIKV MR766 infection, NS1 TR-FRET, 24 h; series mostly up to 46.1 µM; further: nearly all actives have a fitted effect of over 55% in size
Procedure, shortened: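 HEK 293 cells pretreated with compound for 1 h, then infected with ZIKV MR766 (MOI 0.5) for 24 h at 37 C. NS1 detected by TR-FRET with two anti-NS1 antibodies; normalized to uninfected (0%) and infected (100%) wells.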

[2] = qHTS of pediatric cancer cell lines to identify multiple opportunities for drug repurposing: Primary screen for TC32 cells (AID 1347089); conditions: TC32 Ewing sarcoma viability, CellTiter-Glo luminescence, 48 h; series mostly up to 45.8 µM; further: nearly all actives have a fitted effect of over 60% in size
Procedure, shortened: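 Luminescent ATP read-out (CellTiter-Glo) of metabolically active TC32 cells after 48 h exposure. Concentration-response curves came from 11-point (MIPE, 0.78 nM–46 µM) or 8-point (NPC, 0.59 nM–46 µM) primary titrations; follow-up used 11 points.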

[3] = qHTS of pediatric cancer cell lines to identify multiple opportunities for drug repurposing: Primary screen for SJ-GBM2 cells (AID 1347091); conditions: SJ-GBM2 viability, CellTiter-Glo luminescence, 48 h; series mostly up to 46 µM
Procedure, shortened: (§1)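 Viability measured as metabolically active cells via CellTiter-Glo luminescence following 48 hours of compound exposure, 11-point dilutions in confirmatory testing. 500-1,000 cells/well plated 5 hours before dosing; controls were DMSO and 2.3 µM bortezomib.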

[4] = qHTS of pediatric cancer cell lines to identify multiple opportunities for drug repurposing: Primary screen for A673 cells (AID 1347092); conditions: A673 Ewing sarcoma viability, CellTiter-Glo ATP luminescence, 48 h; series mostly up to 46 µM; further: nearly all actives have a fitted effect of over 45% in size
Procedure, shortened: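 Cell viability of A673 measured by CellTiter-Glo ATP luminescence after 48 hours compound exposure. Dilution series spanned 0.78 nM to 46 µM (MIPE, 11-point) or 0.59 nM to 46 µM (NPC, 8-point); bortezomib 2.3 uM positive control.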

[5] = qHTS of pediatric cancer cell lines to identify multiple opportunities for drug repurposing: Primary screen for DAOY cells (AID 1347090); conditions: DAOY medulloblastoma viability, CellTiter-Glo luminescence, 48 h; series mostly up to 46 µM; further: nearly all actives have a fitted effect of over 55% in size
Procedure, shortened: as §1

[6] = qHTS of pediatric cancer cell lines to identify multiple opportunities for drug repurposing: Primary screen for SK-N-MC cells (AID 1347093); conditions: SK-N-MC viability, CellTiter-Glo luminescence, 48 h; series mostly up to 46 µM
Procedure, shortened: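 Metabolically active cells were quantified by ATP-dependent luminescence (CellTiter-Glo, 15 min at room temperature) following 48 h treatment. Cells had been plated at 500-1,000 per well and settled for 5 h beforehand.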
Potency means the concentration at half of the fitted maximal effect.

| Compound | Potency [1] | Potency [2] | Potency [3] | Potency [4] | Potency [5] | Potency [6] |
| --- | --- | --- | --- | --- | --- | --- |
| O=C(CN1C(=O)C2(CCCC2)NC[C@H]1c1cc(F)cc(F)c1)Nc1ccc2c(c1)C[C@@]1(C2)C(=O)Nc2ncccc21 | inactive | inactive | inactive | inactive |  |  |
| c1coc(CNc2ncnc3nc[nH]c23)c1 | inactive | inactive |  | inactive | inactive | inactive |
| CC(N[C@H]1CCCC[C@H]1NC(=O)c1ccc(Cl)cc1)c1cccc2ccccc12 (stereo partly specified) | inactive | inactive |  | 0.743 µM (active) | 0.0296 µM (active) | 0.0209 µM (active) |
| Cc1cnc(Nc2ccc(N3CCN(C)CC3)cc2)nc1Nc1cccc(S(=O)(=O)NC(C)(C)C)c1 | 16.6 µM (active) | 10.4 µM (active) |  |  | 14.8 µM (active) | 1.05 µM (active) |
| OC[C@@H](O)[C@@H](O)[C@H](O)[C@@H](O)CO | inactive | inactive |  | inactive | inactive |  |
| Nc1ccn(C2CO[C@H](CO)O2)c(=O)n1 (stereo partly specified) | inactive | inactive | inactive |  | inactive | inactive |
| C[C@H](O)[C@@H]1C(=O)N2C(C(=O)O)=C(S[C@@H]3CN[C@H](CNS(N)(=O)=O)C3)[C@@H](C)[C@@H]12 | inactive | inactive | inactive | inactive |  |  |
| Cc1onc(-c2ccccc2)c1C(=O)N[C@@H]1C(=O)N2[C@@H](C(=O)O)C(C)(C)S[C@@H]12 | inactive | inactive |  |  | inactive | inactive |
| CCn1c(=O)c2c(nc(C=Cc3ccc(OC)c(OC)c3)n2C)n(CC)c1=O | inactive | inactive | inactive |  | inactive | 18.7 µM (active) |
| Oc1cc(-c2nc(-c3ccccc3)[nH]c2-c2ccncc2)ccc1Cl | 37.2 µM (active) | inactive | 4.69 µM (active) | 1.48 µM (active) |  |  |
| COc1cc(C(C)C)c(Oc2cnc(NC(CO)CO)nc2N)cc1I | inactive | inactive | inactive | 0.372 µM (active) |  |  |
| CC[C@H](CC[C@@H](C)[C@H]1CC[C@H]2[C@@H]3CC=C4C[C@@H](O)CC[C@]4(C)[C@@H]3CC[C@]12C)C(C)C | inactive | inactive | inactive | inactive |  |  |
| O=C(c1ccc(F)cc1)N1CCC[C@H](c2nc(-c3ccc(F)cc3)no2)C1 | inactive | inactive |  |  | inactive | inactive |
| CC(=O)NC(CS)C(=O)O (stereo unspecified) | inactive | inactive | inactive |  | inactive | inactive |
| CC1(C)CC(O)CC(C)(C)N1[O] | inactive | inactive |  | inactive | inactive |  |
| CC1(C)O[C@@H]2C[C@H]3[C@@H]4CCC5=CC(=O)C=C[C@]5(C)[C@@H]4[C@@H](O)C[C@]3(C)[C@]2(C(=O)CO)O1 | inactive | inactive |  | inactive | inactive | 29.6 µM (active) |
| COc1ccc([C@@H]2CNC(=O)C2)cc1OC1CCCC1 | inactive | inactive | inactive | 0.743 µM (active) |  | 0.469 µM (active) |
| OCCNC1CCCc2c1[nH]c1ccc(-c3ccccc3)cc21 (stereo unspecified) | 20.9 µM (active) | inactive | 23.5 µM (active) | 23.5 µM (active) |  |  |
| CN(C)c1ccc2cc(C(=O)N[C@@H](CCCN=C(N)CCl)C(=O)NCc3ccccc3)ccc2c1 | inactive | inactive | 20.9 µM (active) |  | 7.43 µM (active) | 3.32 µM (active) |
| CC[C@@]1([C@@H]2O[C@@H]([C@H]3O[C@@](O)(CO)[C@H](C)C[C@H]3C)C[C@H]2C)CC[C@H]([C@]2(C)CC[C@]3(C[C@H](O)[C@@H](C)[C@@H]([C@@H](C)[C@@H](OC)[C@H](C)C(=O)O)O3)O2)O1 | 1.29 µM (active) | 1.61 µM (active) | 0.288 µM (active) | 0.162 µM (active) |  |  |
| CC(C=CC=C(C)C=CC1=C(C)CCCC1(C)C)=CC=CC=C(C)C=CC=C(C)C=CC1=C(C)CCCC1(C)C | inactive | inactive |  |  | 18.7 µM (active) | 7.43 µM (active) |
| CN[C@H]1[C@@H](O)[C@@H]2O[C@@H]3O[C@H](C)CC(=O)[C@]3(O)O[C@@H]2[C@@H](NC)[C@H]1O | inactive | 13.1 µM (active) | 0.59 µM (active) | 0.0743 µM (active) |  | 0.166 µM (active) |
| N[C@H]1CN(c2c(F)cc3c(=O)c(C(=O)O)cn(C4C[C@@H]4F)c3c2Cl)CC12CC2 (stereo partly specified) | inactive | inactive | inactive | inactive |  |  |
| CC(C)(O)Cn1c(NC(=O)c2ccc(-c3cn[nH]c3)s2)nc2cc(CN3CCOCC3)ccc21 | 5.26 µM (active) | 8.29 µM (active) | 0.743 µM (active) | 1.18 µM (active) |  | 2.35 µM (active) |
